# Laboratory results taken from publication PMC4336329 (PLoS ONE, 2015).
# About 2,200 (0.71%) of roughly 310,000 compounds showed an effect of 50% or more. Effects have a minus sign here. This excerpt belongs to a sample that is enriched for strong results.
# Molecular target: human ether-à-go-go-related gene (hERG) potassium channel (human, UniProt Q12809)
# Experiment: primary screen, population patch clamp on CHO cells stably expressing hERG; higher = less effect of the substance
# Sequence of human ether-à-go-go-related gene (hERG) potassium channel (Q12809 whole entry, looked up): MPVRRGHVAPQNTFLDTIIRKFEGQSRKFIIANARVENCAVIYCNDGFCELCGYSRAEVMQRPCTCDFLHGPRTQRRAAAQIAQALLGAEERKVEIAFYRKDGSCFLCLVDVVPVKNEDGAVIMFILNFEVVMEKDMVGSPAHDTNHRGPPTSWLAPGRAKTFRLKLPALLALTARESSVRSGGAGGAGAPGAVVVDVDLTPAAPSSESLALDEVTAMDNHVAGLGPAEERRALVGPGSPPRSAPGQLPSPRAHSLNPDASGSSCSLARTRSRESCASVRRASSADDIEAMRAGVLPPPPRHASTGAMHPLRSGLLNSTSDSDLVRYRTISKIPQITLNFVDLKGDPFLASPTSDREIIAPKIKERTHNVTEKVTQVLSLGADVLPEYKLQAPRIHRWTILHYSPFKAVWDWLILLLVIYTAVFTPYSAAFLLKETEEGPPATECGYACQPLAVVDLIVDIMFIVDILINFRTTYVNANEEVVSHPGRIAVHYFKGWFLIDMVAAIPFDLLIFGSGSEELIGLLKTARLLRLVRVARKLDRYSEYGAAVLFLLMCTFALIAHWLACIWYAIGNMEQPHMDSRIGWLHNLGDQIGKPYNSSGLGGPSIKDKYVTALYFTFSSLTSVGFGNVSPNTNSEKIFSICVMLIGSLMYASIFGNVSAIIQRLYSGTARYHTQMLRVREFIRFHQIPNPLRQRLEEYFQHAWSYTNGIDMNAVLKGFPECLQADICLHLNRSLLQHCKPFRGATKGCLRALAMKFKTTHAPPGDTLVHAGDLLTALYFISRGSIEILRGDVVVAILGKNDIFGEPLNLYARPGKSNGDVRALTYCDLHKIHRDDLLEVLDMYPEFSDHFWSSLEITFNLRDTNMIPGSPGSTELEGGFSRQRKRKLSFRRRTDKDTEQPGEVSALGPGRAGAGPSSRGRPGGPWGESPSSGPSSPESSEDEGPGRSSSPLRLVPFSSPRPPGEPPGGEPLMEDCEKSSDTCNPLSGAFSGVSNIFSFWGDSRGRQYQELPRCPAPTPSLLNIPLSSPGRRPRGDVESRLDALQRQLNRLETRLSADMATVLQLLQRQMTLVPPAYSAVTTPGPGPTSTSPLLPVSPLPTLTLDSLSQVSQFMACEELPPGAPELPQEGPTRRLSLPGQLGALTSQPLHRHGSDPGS
row,SMILES,"hERG current change (%, negative = inhibition) at 1uM [%]"
1,O=C(Nc1ccc(N2CCN(C(=O)c3cccs3)CC2)cc1)c1ccc([N+](=O)[O-])o1,-15.8
2,CC(C)(C)C(=O)NC1CCN(S(=O)(=O)c2ccccc2F)CC1,7.45
3,O=C(CSc1ncn(-c2ccccc2)n1)N1CCc2ccccc21,1.39
4,O=C(CSc1nnc(CNC(=O)c2ccc(F)cc2)o1)Nc1nccs1,13.2
5,O=c1cc(CO)oc(CN2CCCC2)c1O,-2.54
6,COc1ccc(S(=O)(=O)NCc2c(-c3ccccc3)noc2C)c(OC)c1,3.4
7,COc1ccc(N2CCN(C(=O)c3ccc(C)c(NC(=O)c4ccco4)c3)CC2)cc1,-53.7
8,Clc1ccc2c(NCc3ccco3)ncnc2c1,-1.55
9,CN(c1ccc(OCC(=O)NCc2cccnc2)cc1)S(=O)(=O)c1ccc(Cl)cc1,-4.28
10,Cc1c(C(=O)N2CCOCC2)[nH]c2ccc(OCc3ccccc3)cc12,-1.19
11,CCOC(=O)c1c(N2CCN(c3ccccc3)CC2)cc(C)nc1C.O=C([O-])C(=O)[O-],-69
12,O=C1OC(N2C(=O)CC[C@H]2C(=O)Nc2ccc(F)c(F)c2)c2ccccc21 (some centres unmarked),8.61
13,CCCCCCCCOC(=O)c1nc(Cl)c(Cl)c(N)c1Cl,-64.4
14,OCC1(CCc2ccccc2)CCCN(CCCc2ccccc2)C1 (centres unmarked),-57.6
15,CCC(=O)Nc1ccc(NC(=O)c2cc3ccccc3o2)cc1,-5.21
16,O=C(NCc1ccncc1)C(=O)NCC(c1ccco1)N1CCN(c2ccccc2)CC1 (centres unmarked),3.03
17,Cc1ccc(C(=O)N/C(=C\c2ccc(F)cc2)C(=O)NCCCn2ccnc2)cc1,-85.1
18,CN1CCN(Cc2nc(N)nc(Nc3ccc4c(c3)OCCO4)n2)CC1,3.07
19,Cc1oc(-c2cccc(F)c2)nc1CN1CCCCC1CCn1cccn1 (centres unmarked),-40.1
20,Cc1cc(C(C)(C)CC(C)(C)C)ccc1OCCOCC[N+](C)(C)Cc1ccccc1.[Cl-],-62
21,CN(C)CCNC(=O)/C(=C/c1ccc(-c2cccc([N+](=O)[O-])c2)o1)NC(=O)c1ccccc1,-37.2
22,CCC(=O)Nc1ccc(Oc2ccc3c(c2)C(=O)N(c2ccc(O)cc2)C3=O)cc1,13.7
23,CCc1ccccc1NNC(=O)c1snnc1C,1.7
24,COc1ccc(C2c3c(oc4ccc(Cl)cc4c3=O)C(=O)N2CCN2CCOCC2)cc1 (centres unmarked),-24
25,C/C(=N\NC(=O)c1ccc(Cl)cc1)c1ccccn1,8.17
26,CN(C)S(=O)(=O)N1CCC(CO)(CCc2ccccc2)CC1,12

row,SMILES,"hERG current change (%, negative = inhibition) at 1uM [%]"
1,CN(C)c1ccc(/C=C(\NC(=O)c2ccccc2)C(=O)NCc2cccnc2)cc1,-0.749
2,Cc1cccn2c(=O)c3cc(C(=O)NCC4CCCO4)c(=N)n(C4CCCC4)c3nc12 (centres unmarked),-80.3
3,CCOc1ccc(NC(=O)COc2ccc(C(=O)NCCc3ccccc3)cc2)cc1,3.64
4,O=C(Nc1ccnn1C1CCN(Cc2ccc(CO)o2)CC1)c1ccccc1Cl,6.94
5,Cc1cccc(CN2CCN(CC(=O)NCCCN3CCCC3=O)C2=O)c1,11.8
6,COc1ccc(NC(=O)N2CCC(CO)(CC3CCCCO3)CC2)c(OC)c1 (centres unmarked),9.96
7,C(=C\c1ccccc1)/CSc1nnc(-c2ccncc2)n1Cc1ccco1,-26.9
8,Cc1cccn2c(=O)c3cc(C(=O)NCCN4CCOCC4)c(=N)n(CCN4CCOCC4)c3nc12,12.2
9,O=C(NCCCN1CCOCC1)c1ccc(N2CCCC2)c([N+](=O)[O-])c1,4.41
10,COc1nc(NC2CCCCC2)nc(NC(C)(C)C)n1,4.9
11,COc1ccc(-n2cc(CNC3CCN(C)CC3)c(-c3cccc(F)c3)n2)cc1,-64.4
12,O=C(Cc1ccccc1)Nc1ccc(SC(F)F)cc1,2.98
13,CCOC(=O)c1cc2[nH]c3ccccc3c2[n+](-c2ccc([N+](=O)[O-])cc2)c1C.[Cl-],-70.6
14,NC(=O)CSc1n[nH]c(=O)n1CCc1ccccc1,10.4
15,O=[N+]([O-])c1ccccc1S(=O)(=O)N1CCN(C2CCN(Cc3ccccc3)CC2)CC1,-18.2
16,O=[N+]([O-])c1ccc2c(c1)OCCOCCOCCOCCOCCOCCO2,-32.5
17,COc1ccc(NS(=O)(=O)c2ccc(/C=C/C(=O)O)cc2)cc1S(=O)(=O)N1CCOCC1,10.7
18,N#Cc1cnn2c(-c3cccc(C(F)(F)F)c3)ccnc12,1.86
19,Cc1ccc(C(=O)c2c3ccc(C(F)(F)F)cc3[n+]([O-])n2CCCC(N)=O)cc1,-39
20,CCOC(=O)C1(CCOc2ccccc2)CCN(Cc2cc(OC)c(O)cc2Cl)CC1,7.21
21,Cc1cccn2c(=O)c3cc(C(=O)NCc4ccco4)c(=N)n(C4CCCC4)c3nc12,-85.5
22,Cn1c(=O)c2c(nc(SCCN3CCOCC3)n2Cc2ccccc2)n(C)c1=O,-5.7
23,O=C(NC1CCCCCC1)c1ccc2nc3cc(Cl)ccc3c(=O)n2c1,4.2
24,COc1ccc(CCN(C)C2CCCN(S(=O)(=O)N(C)C)C2)cc1OC (centres unmarked),8.71
25,Cl.O=C(NC(=S)NC1CCN(Cc2ccccc2)CC1)c1ccc(F)cc1,-57.5
26,CCCC/C(O)=C/c1nc2ccccc2[nH]c1=O,1.79

row,SMILES,"hERG current change (%, negative = inhibition) at 1uM [%]"
1,CN1CCN(C(=O)/C(=C\c2cccs2)NC(=O)c2cccs2)CC1,-77.3
2,Cl.Nc1cc(F)ccc1N1CCCCCC1,12.7
3,COCc1ccc(C(=O)N(C)CC2CCCN(CCc3ccccc3F)C2)o1 (centres unmarked),-11.7
4,N=c1c2c(-c3ccccc3)c(-c3ccccc3)n(Cc3ccco3)c2ncn1CCCO,-34.5
5,O=C(OCc1ccc([N+](=O)[O-])cc1)C1CC(=O)N(c2ccccc2)C1 (centres unmarked),-36
6,O=C(NCC(=O)N1CC=C(c2ccccc2)CC1)c1ccco1,-50.9
7,COc1ccc(Cl)cc1C(=O)Nc1ccc2nc3n(c(=O)c2c1)CCCC3,-51.8
8,COc1ccc(CCNCC(O)COc2ccc(Cl)cc2)cc1OC.Cl (centres unmarked),-56
9,CC1(C)Cc2c(cnn2-c2ccccc2)C(NC(=O)c2ccoc2)C1 (centres unmarked),-91.7
10,O=c1c2ccccc2nnn1CSc1nnc2ccccn12,6.78
11,CCN(CC(=O)Nc1c(F)cccc1F)C(=O)/C=C/c1ccc2c(c1)OCO2,3.1
12,Cc1oc(-c2ccccc2F)nc1CN1CCC(C(=O)NCCC2=CCCCC2)CC1,-51.1
13,COC(=O)Nc1ccc(S(=O)(=O)N2CCCC(C(=O)N3CCN(C)CC3)C2)cc1 (centres unmarked),7.31
14,CC(C)c1csc(CN2CCC(N3CCC(C(=O)NCC4CCCO4)CC3)CC2)n1 (centres unmarked),9.96
15,COc1ccccc1CCc1nnc(CCC(=O)N(C)Cc2cccc3cnccc23)o1,-53.3
16,Cl.O=C(CN1CCCC1)NCc1ccccc1,13.4
17,O=C1CCC([N+](=O)[O-])C(c2cc(Br)ccc2F)N1 (centres unmarked),14.5
18,CN(C)C(=O)CN1CCN(Cc2nc(CC3CC3)no2)CC1,7.17
19,O=C(NC1CCCN(C2Cc3ccccc3C2)C1)c1ccc(F)cc1Cl (centres unmarked),-72.9
20,Cc1cc(Cl)ccc1NC(=O)COC(=O)c1c(C)noc1C,7.79
21,CCCCn1c(N)c(N(CC)C(=O)c2ccccc2F)c(=O)[nH]c1=O,19.7
22,CC(C)(C)NC(=O)c1ccc2nsnc2c1,6.08
23,CN(Cc1ccccc1)S(=O)(=O)c1cc2c3c(c1)CCN3C(=O)CC2,6.98
24,Cc1ccc(-n2cccc2/C=C2/C(=N)N3C(=NC2=O)SN=C3S(C)(=O)=O)cc1Cl,11.1
25,CCOC(=O)C1CCCCN1Cc1cc(Cl)ccc1O (centres unmarked),4.99
26,Cc1ccc(-c2nn(-c3ccccc3Cl)cc2C(=O)NCC2CCCO2)cc1 (centres unmarked),18.4

row,SMILES,"hERG current change (%, negative = inhibition) at 1uM [%]"
1,COc1ccc(NC(=O)CN2CCN(CC#N)CC2)cc1,-44.9
2,O=C(c1ccc([N+](=O)[O-])cc1)N1CCN(Cc2ccccc2)CC1,-28.7
3,Cc1ccc(NC(=O)CSc2nnc(-c3ccco3)o2)c(C)c1,17.5
4,COc1cccc(C2=NOC(C(=O)Nc3cccnc3Cl)C2)c1OC (centres unmarked),14.2
5,COc1ccc(CCNC(=O)c2ccc(CN3CCC(Cc4ccccc4)CC3)cc2)cc1OC,-3.19
6,CCN1CCN(c2cc(C)c3cc(NC(=S)N(C)Cc4ccccc4)ccc3n2)CC1,-56.7
7,COc1ccccc1NC(=O)C1CCCN(S(=O)(=O)c2ccc(-n3cnnn3)cc2)C1 (centres unmarked),-23.5
8,O=C(NCc1cccnc1)c1ccc(CS(=O)(=O)Cc2ccc(Cl)cc2)o1,3.03
9,COC(=O)c1sc(C(C)(C)C)cc1CS(=O)(=O)c1ccc(Cl)cc1,23.7
10,COc1cc(NC(=O)CSc2nccc(C)n2)c(C(=O)O)cc1OC,-7.07
11,COc1ccc(CC2(CO)CCN(Cc3cccc4nccnc34)CC2)cc1,-53
12,Cc1ccc(N2CC(C(=O)N3CCC4(CC3)CC(=O)c3ccccc3O4)CC2=O)cc1C (centres unmarked),-6.22
13,COc1cccc(CNC(=O)Cc2nc3nc(C)cc(C)n3n2)c1,14.5
14,COc1ccc(-c2cc(N)n(S(=O)(=O)Cc3ccccc3)n2)c(OC)c1,-4.34
15,Cc1ccc(C(=O)Nc2ccc(OCc3ccccc3)cc2)cc1[N+](=O)[O-],2
16,CCC(C)(C(=O)NC1CCCCC1)N(CC1CCCO1)C(=O)c1ccccn1 (centres unmarked),-80.8
17,CCCOC1OC(=O)c2c1ccc(OC)c2OC (centres unmarked),11.9
18,O=C(Nc1cccc(F)c1)N1CCC(n2c(=O)[nH]c3ccccc32)CC1,2.25
19,Cc1ccc(C(=O)Nc2cccc(-c3ccc(N4CCOCC4)nn3)c2)cc1,4.57
20,COc1cc(Cl)cc(/C=C/c2ccc3ccccc3n2)c1OC(C)=O,16.6
21,Clc1ccccc1Cc1noc(CN2CCCCC2CCc2ccccn2)n1 (centres unmarked),-3.35
22,CCOC(=O)Cn1nnnc1C(CC)N(Cc1ccccc1)Cc1cc2cc(C)ccc2[nH]c1=O (centres unmarked),-2.05
23,CCO[C@@H]1OC(C(=O)N2CCN(C)CC2)=C[C@H](c2csc3ccccc23)[C@H]1CCCO,0.669
